The record followed here is ChEMBL document CHEMBL2218924, “A broad activity screen in support of a chemogenomic map for kinase signalling research and drug discovery” (Biochem J, 2013).

In experiment [1] the target is MAP kinase-activated protein kinase 2 (Homo sapiens) (UniProt P49137). As to conditions: at 10 µM.
Experiment [2] deals with MAP kinase-activated protein kinase 3 (Homo sapiens) (UniProt Q16644). As to conditions: at 10 µM.
The target in experiment [3] is Serine/threonine-protein kinase MARK1 (Homo sapiens) (UniProt Q9P0L2). As to conditions: at 1 µM.
The target is the same in experiment [4]. As to conditions: at 10 µM.
Experiment [5] addresses Dual specificity mitogen-activated protein kinase kinase 1 (Homo sapiens) (UniProt Q02750). As to conditions: at 1 µM.
For experiment [6] the target is unchanged. As to conditions: at 10 µM.
Experiment [7] concerns the target Maternal embryonic leucine zipper kinase (Homo sapiens) (UniProt Q14680). As to conditions: at 1 µM.
Experiment [8] has the same target. As to conditions: at 10 µM.
For experiment [9], the target named is Misshapen-like kinase 1 (Homo sapiens) (UniProt Q8N4C8). As to conditions: at 1 µM.
Chain of Misshapen-like kinase 1 (Homo sapiens) (Q8N4C8 whole entry, looked up): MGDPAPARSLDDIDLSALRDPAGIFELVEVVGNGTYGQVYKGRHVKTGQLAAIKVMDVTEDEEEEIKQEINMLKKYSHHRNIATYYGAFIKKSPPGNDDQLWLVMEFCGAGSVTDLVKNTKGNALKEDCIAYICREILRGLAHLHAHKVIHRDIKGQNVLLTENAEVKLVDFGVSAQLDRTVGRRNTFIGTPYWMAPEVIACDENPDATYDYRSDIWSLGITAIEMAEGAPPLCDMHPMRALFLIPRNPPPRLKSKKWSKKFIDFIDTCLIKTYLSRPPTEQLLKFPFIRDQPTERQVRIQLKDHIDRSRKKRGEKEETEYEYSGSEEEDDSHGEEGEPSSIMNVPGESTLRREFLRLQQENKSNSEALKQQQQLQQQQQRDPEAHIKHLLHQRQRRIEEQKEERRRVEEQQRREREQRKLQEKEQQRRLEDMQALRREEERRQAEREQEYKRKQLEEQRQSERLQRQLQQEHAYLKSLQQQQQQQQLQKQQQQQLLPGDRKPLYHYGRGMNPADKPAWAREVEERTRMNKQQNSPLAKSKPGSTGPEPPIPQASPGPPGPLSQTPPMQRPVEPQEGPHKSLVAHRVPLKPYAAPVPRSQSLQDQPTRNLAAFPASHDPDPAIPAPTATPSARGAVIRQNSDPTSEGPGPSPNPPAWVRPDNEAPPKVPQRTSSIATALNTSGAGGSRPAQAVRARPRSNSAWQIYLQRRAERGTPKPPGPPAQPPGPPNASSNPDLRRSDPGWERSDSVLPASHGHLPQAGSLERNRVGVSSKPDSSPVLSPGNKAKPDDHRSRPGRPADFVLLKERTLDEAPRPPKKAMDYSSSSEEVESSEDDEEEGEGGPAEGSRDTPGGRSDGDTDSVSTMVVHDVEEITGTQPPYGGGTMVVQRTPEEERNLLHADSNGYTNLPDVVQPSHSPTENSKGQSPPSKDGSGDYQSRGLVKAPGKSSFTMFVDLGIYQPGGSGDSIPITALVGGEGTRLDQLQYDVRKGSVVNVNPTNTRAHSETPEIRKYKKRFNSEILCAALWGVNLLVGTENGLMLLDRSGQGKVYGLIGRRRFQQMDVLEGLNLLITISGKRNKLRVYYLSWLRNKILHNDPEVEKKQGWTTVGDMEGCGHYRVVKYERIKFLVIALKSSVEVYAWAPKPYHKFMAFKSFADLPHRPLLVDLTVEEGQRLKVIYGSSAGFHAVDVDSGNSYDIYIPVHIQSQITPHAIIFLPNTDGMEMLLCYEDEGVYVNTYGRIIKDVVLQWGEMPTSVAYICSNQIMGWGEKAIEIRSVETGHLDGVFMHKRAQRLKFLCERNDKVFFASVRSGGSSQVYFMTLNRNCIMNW
Experiment [10] has the same target. As to conditions: at 10 µM.
Experiment [11] addresses T1, Dual specificity mitogen-activated protein kinase kinase 6 (Homo sapiens) (UniProt P52564).
T1 sequence (whole entry): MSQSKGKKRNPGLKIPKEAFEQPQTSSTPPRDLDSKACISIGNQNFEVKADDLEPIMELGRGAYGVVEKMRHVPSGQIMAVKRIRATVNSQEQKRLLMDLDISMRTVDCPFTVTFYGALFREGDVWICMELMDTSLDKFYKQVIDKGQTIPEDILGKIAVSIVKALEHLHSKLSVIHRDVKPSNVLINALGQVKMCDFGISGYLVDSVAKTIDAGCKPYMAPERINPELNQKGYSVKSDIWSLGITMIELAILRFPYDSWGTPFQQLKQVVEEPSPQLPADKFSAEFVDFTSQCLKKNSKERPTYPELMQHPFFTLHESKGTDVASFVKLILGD
As to conditions: at 1 µM.

For experiment [12], the target named is T1, Dual specificity mitogen-activated protein kinase kinase 6 (Homo sapiens). As to conditions: at 10 µM.
The target of experiment [13] is T2, Dual specificity mitogen-activated protein kinase kinase 7 (Homo sapiens) (UniProt O14733).
T2 sequence (whole entry): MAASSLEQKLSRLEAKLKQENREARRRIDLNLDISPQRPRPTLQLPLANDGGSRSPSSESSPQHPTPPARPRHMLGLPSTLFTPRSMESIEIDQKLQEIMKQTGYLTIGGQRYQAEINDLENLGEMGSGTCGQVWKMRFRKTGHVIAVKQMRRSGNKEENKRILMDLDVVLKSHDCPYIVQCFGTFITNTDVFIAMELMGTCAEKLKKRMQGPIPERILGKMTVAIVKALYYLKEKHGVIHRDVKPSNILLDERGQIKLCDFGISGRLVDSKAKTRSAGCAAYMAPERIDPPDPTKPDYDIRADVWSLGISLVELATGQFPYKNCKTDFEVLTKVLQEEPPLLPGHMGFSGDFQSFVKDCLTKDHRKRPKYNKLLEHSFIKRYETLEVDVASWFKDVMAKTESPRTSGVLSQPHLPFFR
As to conditions: at 1 µM.

Experiment [14] has as its target T2, Dual specificity mitogen-activated protein kinase kinase 7 (Homo sapiens). As to conditions: at 10 µM.
Experiment [15] has as its target Myosin light chain kinase, smooth muscle (Homo sapiens) (UniProt Q15746). As to conditions: at 1 µM.
Experiment [16] has the same target. As to conditions: at 10 µM.
The target in experiment [17] is Mitogen-activated protein kinase kinase kinase 9 (Homo sapiens) (UniProt P80192). As to conditions: at 1 µM.
The target is the same in experiment [18]. As to conditions: at 10 µM.
The target of experiment [19] is Serine/threonine-protein kinase MRCK alpha (Homo sapiens) (UniProt Q5VT25). As to conditions: at 1 µM.
The target is the same in experiment [20]. As to conditions: at 10 µM.

Chain of Myosin light chain kinase, smooth muscle (Homo sapiens) (Q15746 whole entry): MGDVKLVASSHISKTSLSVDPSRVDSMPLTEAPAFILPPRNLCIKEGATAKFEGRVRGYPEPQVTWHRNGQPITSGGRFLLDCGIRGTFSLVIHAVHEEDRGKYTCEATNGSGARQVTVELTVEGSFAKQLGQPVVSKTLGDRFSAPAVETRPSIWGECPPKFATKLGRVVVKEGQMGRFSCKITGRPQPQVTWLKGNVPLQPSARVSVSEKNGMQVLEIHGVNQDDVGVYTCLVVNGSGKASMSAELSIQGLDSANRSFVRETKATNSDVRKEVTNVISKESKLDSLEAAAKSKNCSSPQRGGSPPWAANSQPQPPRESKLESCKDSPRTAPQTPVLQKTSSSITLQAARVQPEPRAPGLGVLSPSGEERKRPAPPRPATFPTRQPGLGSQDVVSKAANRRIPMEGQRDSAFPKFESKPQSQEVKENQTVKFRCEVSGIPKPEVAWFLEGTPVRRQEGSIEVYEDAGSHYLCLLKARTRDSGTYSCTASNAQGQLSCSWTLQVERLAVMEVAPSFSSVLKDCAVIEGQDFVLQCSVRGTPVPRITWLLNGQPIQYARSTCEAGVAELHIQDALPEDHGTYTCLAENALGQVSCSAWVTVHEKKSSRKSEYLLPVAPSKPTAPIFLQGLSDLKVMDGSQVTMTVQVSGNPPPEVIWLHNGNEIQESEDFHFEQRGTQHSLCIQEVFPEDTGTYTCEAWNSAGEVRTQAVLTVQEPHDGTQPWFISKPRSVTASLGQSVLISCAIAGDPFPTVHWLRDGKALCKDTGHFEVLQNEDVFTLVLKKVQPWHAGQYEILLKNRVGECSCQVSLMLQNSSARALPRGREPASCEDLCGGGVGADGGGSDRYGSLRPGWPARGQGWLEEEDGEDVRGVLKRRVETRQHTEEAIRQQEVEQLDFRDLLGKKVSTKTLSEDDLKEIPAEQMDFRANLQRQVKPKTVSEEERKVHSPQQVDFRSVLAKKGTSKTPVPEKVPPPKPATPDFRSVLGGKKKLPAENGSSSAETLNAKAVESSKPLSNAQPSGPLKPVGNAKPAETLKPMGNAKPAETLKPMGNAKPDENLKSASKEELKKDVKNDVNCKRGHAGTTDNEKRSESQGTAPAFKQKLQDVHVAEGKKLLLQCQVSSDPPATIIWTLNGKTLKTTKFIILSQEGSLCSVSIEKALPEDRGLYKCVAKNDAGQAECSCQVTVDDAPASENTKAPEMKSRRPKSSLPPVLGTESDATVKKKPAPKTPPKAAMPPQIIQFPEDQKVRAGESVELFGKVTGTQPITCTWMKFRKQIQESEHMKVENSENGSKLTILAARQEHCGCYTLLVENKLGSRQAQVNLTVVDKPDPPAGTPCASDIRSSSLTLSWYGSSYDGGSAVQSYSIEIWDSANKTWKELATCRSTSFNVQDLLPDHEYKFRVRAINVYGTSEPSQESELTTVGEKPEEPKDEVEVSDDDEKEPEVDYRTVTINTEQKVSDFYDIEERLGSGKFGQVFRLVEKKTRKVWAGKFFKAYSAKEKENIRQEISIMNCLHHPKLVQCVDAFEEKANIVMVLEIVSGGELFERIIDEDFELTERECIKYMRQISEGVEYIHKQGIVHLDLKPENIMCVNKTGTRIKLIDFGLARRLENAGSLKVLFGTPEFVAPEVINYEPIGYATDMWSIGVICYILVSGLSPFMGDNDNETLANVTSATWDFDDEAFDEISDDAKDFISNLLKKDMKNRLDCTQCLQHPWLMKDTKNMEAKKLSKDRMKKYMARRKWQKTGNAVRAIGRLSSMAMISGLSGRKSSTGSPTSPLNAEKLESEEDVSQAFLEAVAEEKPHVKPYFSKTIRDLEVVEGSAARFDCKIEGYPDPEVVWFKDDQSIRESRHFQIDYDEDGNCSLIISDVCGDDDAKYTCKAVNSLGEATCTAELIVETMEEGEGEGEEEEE
Chain of MAP kinase-activated protein kinase 2 (Homo sapiens) (P49137 whole entry, looked up): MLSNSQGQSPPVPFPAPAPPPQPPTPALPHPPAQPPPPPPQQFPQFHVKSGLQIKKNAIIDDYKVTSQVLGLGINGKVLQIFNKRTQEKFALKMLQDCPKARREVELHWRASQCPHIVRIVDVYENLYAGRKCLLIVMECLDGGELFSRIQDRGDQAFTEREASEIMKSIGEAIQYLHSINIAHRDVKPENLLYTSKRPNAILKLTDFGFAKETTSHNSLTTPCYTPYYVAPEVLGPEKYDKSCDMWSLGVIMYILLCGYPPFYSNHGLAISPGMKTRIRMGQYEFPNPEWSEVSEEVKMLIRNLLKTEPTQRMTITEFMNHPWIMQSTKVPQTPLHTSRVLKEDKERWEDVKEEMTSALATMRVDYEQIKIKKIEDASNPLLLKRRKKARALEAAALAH
Chain of Maternal embryonic leucine zipper kinase (Homo sapiens) (Q14680 whole entry, looked up): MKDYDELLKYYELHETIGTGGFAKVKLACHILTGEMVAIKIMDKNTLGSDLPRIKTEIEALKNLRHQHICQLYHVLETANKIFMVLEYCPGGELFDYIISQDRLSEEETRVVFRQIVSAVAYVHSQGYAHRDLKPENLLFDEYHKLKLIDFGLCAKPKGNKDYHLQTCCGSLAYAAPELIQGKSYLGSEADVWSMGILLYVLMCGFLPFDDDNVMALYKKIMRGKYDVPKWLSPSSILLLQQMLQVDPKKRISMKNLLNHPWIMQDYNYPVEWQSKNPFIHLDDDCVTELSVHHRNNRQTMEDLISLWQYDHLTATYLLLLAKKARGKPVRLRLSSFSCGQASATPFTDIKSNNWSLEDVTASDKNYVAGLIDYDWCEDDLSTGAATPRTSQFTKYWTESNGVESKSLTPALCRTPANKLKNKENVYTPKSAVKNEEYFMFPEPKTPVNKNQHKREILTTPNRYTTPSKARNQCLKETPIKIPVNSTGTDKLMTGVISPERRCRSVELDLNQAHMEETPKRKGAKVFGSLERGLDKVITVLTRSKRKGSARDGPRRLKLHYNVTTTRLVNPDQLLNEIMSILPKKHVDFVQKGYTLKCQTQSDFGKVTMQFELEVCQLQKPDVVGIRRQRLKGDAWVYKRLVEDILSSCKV
Chain of Dual specificity mitogen-activated protein kinase kinase 1 (Homo sapiens) (Q02750 whole entry): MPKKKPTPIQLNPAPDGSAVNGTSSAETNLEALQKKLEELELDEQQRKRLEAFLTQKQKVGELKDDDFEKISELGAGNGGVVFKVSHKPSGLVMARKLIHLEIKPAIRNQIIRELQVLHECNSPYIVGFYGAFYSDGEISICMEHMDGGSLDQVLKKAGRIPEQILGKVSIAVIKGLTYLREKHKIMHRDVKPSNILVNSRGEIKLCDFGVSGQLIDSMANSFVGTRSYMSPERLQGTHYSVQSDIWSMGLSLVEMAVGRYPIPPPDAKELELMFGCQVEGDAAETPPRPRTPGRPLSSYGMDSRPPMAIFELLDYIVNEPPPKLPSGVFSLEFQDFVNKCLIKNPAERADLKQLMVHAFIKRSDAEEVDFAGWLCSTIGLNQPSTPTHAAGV
Chain of MAP kinase-activated protein kinase 3 (Homo sapiens) (Q16644 whole entry, looked up): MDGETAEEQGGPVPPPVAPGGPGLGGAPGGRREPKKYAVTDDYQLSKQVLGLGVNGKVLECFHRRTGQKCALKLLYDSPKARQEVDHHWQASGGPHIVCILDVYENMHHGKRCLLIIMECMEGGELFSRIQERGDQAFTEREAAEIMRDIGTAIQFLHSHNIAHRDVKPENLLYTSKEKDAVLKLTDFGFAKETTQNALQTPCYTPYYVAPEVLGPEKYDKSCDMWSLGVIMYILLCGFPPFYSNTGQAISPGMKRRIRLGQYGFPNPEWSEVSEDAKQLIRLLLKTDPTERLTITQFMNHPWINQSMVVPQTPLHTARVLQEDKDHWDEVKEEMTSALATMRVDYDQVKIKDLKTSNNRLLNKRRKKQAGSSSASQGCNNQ

As for `Nc1n[nH]c2nnc(-c3c(-c4ccccc4)nn4ccccc34)cc12`, the residual activity in experiment [1] came to 94%; in experiment [2] it was 93%; in experiment [3] it was 83%; in experiment [4], 78%; in experiment [5], 89%; in experiment [6] it was 38%. Besides, the residual activity turned out to be 91% in experiment [7]; 97% in [8]; 89% in experiment [9]; 39% in experiment [10]; 104% in experiment [11]; 65% in experiment [12]. Besides, the residual activity in experiment [13] worked out at 88%; in experiment [14], 70%; in experiment [15], 113%; in [16], 74%; in [17], 86%; in [18], 31%. Further, the figures for the residual activity in [19] and in experiment [20] were 111% and 98%, respectively.
On to `N#CCCc1ccc2c(c1)-c1[nH]c3ccc([N+](=O)[O-])cc3c1CC(=O)N2`, for which the residual activity in [1] amounted to 39%; in experiment [2], 49%; in experiment [3] it was 30%; in experiment [4], 9%; in experiment [7], 69%; in experiment [8], 52%. Also, the residual activity in experiment [9] is 38%; in experiment [10], 17%; in experiment [17], 7%; in experiment [18], 2%; in experiment [19] it was 35%; in [20], 19%.
On to `CC(=O)c1ccc(N2CCOCC2)cc1O`, for which the residual activity in experiment [2] is 111%; in experiment [3], 93%; in experiment [4], 91%; in experiment [5], 102%; in experiment [7] it was 90%; in experiment [8], 100%. Further, the residual activity stood at 108% in experiment [9]; 88% in [10]; 75% in experiment [11]; 91% in experiment [12]; 104% in experiment [13]; 96% in [14]. In addition, the residual activity in experiment [15] is 83%; in experiment [16], 85%; in [17], 89%; in experiment [18], 97%; in experiment [19] it was 105%; in experiment [20] it was 92%.
Take `c1ccc(-c2n[nH]cc2-c2ccnc3ccccc23)nc1`: the residual activity was found to be 109% in experiment [1]; 125% in experiment [2]; 93% in experiment [3]; 81% in experiment [4]; 97% in [7]; 82% in experiment [8]. Further, the residual activity in experiment [9] stood at 72%; in [10] it was 27%; in [11], 75%; in experiment [12], 48%; in [14], 87%; in experiment [15], 77%. Moreover, the residual activity came out at 97% in experiment [16]; 100% in [17]; 103% in [18]; 102% in experiment [19]; 100% in experiment [20].
Take `O=Nc1c(-c2c(O)[nH]c3ccccc23)[nH]c2ccccc12`: the residual activity in experiment [1] is 76%; in experiment [2], 88%; in experiment [3], 37%; in experiment [4] it was 5%; in [5], 64%; in experiment [6] it was 55%. The residual activity in experiment [8] worked out at 7%; in experiment [9] it was 54%; in experiment [10], 10%; in experiment [11], 63%; in experiment [12], 40%; in [13] it was 52%. Also, the residual activity in experiment [14] was 7%; in experiment [15], 46%; in [16], 13%; in [17], 6%; in [18], 1%; in [19], 142%. Also, the residual activity in [20] turned out to be 135%.
As for `CC[n+]1c(/C=C/N(C)c2ccccc2)n(-c2ccccc2)c2ccc(-c3nc4ccccc4s3)cc21`, the residual activity stood at 63% in experiment [1]; 86% in experiment [2]; 108% in experiment [3]; 111% in experiment [4]; 138% in experiment [5]; 95% in experiment [6]. The residual activity in experiment [7] was determined as 91%; in experiment [8] it was 46%; in [9], 102%; in experiment [10], 84%; in experiment [11], 80%; in experiment [12], 133%. The residual activity in experiment [13] turned out to be 108%; in experiment [14], 107%; in experiment [15], 80%; in experiment [16], 34%; in [17], 105%; in experiment [18], 103%. Moreover, the residual activity in [19] came to 99%; in experiment [20] it was 122%.
Turning to `Nc1ccc2ncnc(NCCc3ccc(Oc4ccccc4)cc3)c2c1`, the residual activity in [1] worked out at 106%; in experiment [2] it was 105%; in [3] it was 87%; in experiment [4], 62%; in experiment [5], 99%; in experiment [6] it was 101%. Moreover, the residual activity in [7] amounted to 63%; in [8], 40%; in experiment [9] it was 101%; in experiment [10], 82%; in [11], 90%; in experiment [12] it was 82%. Besides, the residual activity in [13] was 73%; in experiment [14], 96%; in experiment [15] it was 104%; in experiment [16] it was 64%; in experiment [18], 80%; in [19] it was 131%. In [20], the residual activity was found to be 124%.
